Data on 13 molecules can be found in publication PMC6792352, “Limited Chemical Structural Diversity Found to Modulate Thyroid Hormone Receptor in the Tox21 Chemical Library” (Environmental Health Perspectives, 2019).

Structures can show the parent of a compound that is named as a salt.

For the assay, the system named is thyroid hormone receptor (endogenous TRα and TRβ). Also noted: species or system GH3-TRE-Luc (rat pituitary); GH3-TRE-Luc luciferase reporter, antagonist mode against 1 nM T3, loss of signal, qHTS. The settings on record: read-out: Average AC50 (uM) GH3-TRE-Antag, antagonist mode, 1 nM T3, no GH3 cytotoxicity hit.
Consider `C=CC(C)(O)CC/C=C(\C)CCC=C(C)C` (stereo not drawn) [trans-Nerolidol], for which the AC50 was determined as 9.85 µM.
Then `CC1(C)C(/C=C(\Cl)C(F)(F)F)C1C(=O)OC(C#N)c1cccc(Oc2ccccc2)c1` (stereo not drawn) [alpha-Cyhalothrin], with 26.1 µM; and `Nc1ccc(N)c(Cl)c1` [2-Chloro-1,4-diaminobenzene sulfate], with 50.5 µM.
Then `CCCCNC(=O)n1c(NC(=O)OC)nc2ccccc21` [Benomyl], with 8.81 µM; and `Cn1cnc([N+](=O)[O-])c1Sc1ncnc2[nH]cnc12` [Azathioprine], with > 50 µM.
Then `Cc1cccc(N(C)C(=S)Oc2ccc3ccccc3c2)c1` [Tolnaftate], with > 20 µM; and `COC(=O)[C@H]1[C@H]2C[C@@H]3c4[nH]c5cc(OC)ccc5c4CCN3C[C@H]2C[C@@H](OC(=O)COc2ccc(OC)cc2)[C@@H]1OC` [Mefeserpine], with 21.6 µM; and `CCCCCc1ccc(C)cc1O` [Amylmetacresol], with 23.6 µM.
Take `Cl/C=C\C[N+]12CN3CN(CN(C3)C1)C2` [Chloroallyl methenamine chloride]: the AC50 came to 89.1 µM.
To `Clc1cccc(C(c2ccc3[nH]cnc3c2)n2ccnc2)c1` (stereo not shown) [Liarozole hydrochloride] belongs 38.6 µM; to `Cc1cc(C(C)(C)C)cc(C)c1CC1=NCCN1` [Xylometazoline hydrochloride], 11 µM; to `O=S(=O)(NS(=O)(=O)C(F)(F)F)C(F)(F)F` [1-Hexyl-3-methylimidazolium bis(trifluoromethylsulfonyl)imide], 66.1 µM.
Then `O=C1OC2(c3ccc(O)cc3Oc3cc(O)ccc32)c2ccccc21` [Fluorescein], with > 50 µM.
